Results on ten compounds are retold here after article PMC5540273 (PLoS ONE, 2017).

Some test systems named below: CDK8; CDK9; CDKL1; CDKL2; CDKL3; CDKL5; CHEK1; CHEK2; CIT; CLK1; CLK2; CLK3; CLK4; CSF1R-autoinhibited; CSF1R; CSK; CSNK1A1L; CSNK1A1; CSNK1D; CSNK1E.
Details in all cases: concentration: 1 μM, replicates: in singlicate; n = 1
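Further: KINOMEscan kinase panel screen.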

On to `Nc1ncc(-c2ccc3nccc(-c4ccncc4)c3c2)cc1S(=O)(=O)N1CCCCC1` [GSK1693850], for which the “%Inh” value was found to be 45% in the test on CDK8; 5% with CDK9; 0% in the test on CDKL1; 27% in the test on CDKL2; 0% in the test on CDKL3; 0% in the test on CDKL5. In addition, the “%Inh” value in the test on CHEK1 is given as 1%; with CHEK2, 23%; with CIT, 31%; in the test on CLK1, 81%; in the test on CLK2, 67%; in the test with CLK3, 49%. For the same compound, the “%Inh” value in the test on CLK4 was determined as 72%; in the test with CSF1R-autoinhibited it was 0%; in the test with CSF1R, 4%; in the test on CSK it was 0%; in the test on CSNK1A1L, 0%; in the test on CSNK1A1, 0%. Also, the entries for the “%Inh” value in the test on CSNK1D and with CSNK1E were 24% and 54%, respectively.

Regarding `CCNc1nccc(-c2c(-c3ccc(F)cc3)ncn2C2CCN(C)CC2)n1`, the “%Inh” value is on record as 0% in the test with CDK8; 0% in the test on CDK9; 30% in the test with CDKL1; 0% in the test with CDKL2; 0% in the test on CDKL3; 0% in the test with CDKL5. The “%Inh” value in the test with CHEK1 is reported as 7%; in the test with CHEK2, 0%; in the test on CIT, 30%; with CLK1 it was 35%; with CLK2, 45%; in the test with CLK3, 0%. Besides, the “%Inh” value was found to be 13% in the test with CLK4; 0% with CSF1R-autoinhibited; 0% in the test with CSF1R; 25% with CSK; 56% in the test on CSNK1A1L; 93% in the test on CSNK1A1. For the same compound, the entries for the “%Inh” value in the test on CSNK1D and in the test on CSNK1E were 98.6% and 99.9%, respectively.

Regarding `O=C(Nc1n[nH]c2cc(-c3cccs3)ccc12)C1CC1` [SB-731284], the “%Inh” value in the test with CDK8 was 15%; in the test on CDK9, 3%; in the test with CDKL1, 50%; with CDKL2, 98.1%; with CDKL3, 0%; in the test on CDKL5, 14%. Moreover, the “%Inh” value is recorded as 0% in the test on CHEK1; 0% in the test with CHEK2; 24% with CIT; 0% with CLK1; 21% with CLK2; 13% with CLK3. Also, the “%Inh” value is reported as 0% with CLK4; 0% in the test on CSF1R-autoinhibited; 0% in the test with CSF1R; 13% with CSK; 0% in the test on CSNK1A1L; 20% in the test with CSNK1A1. The “%Inh” value is listed as 0% with CSNK1D and 8% in the test with CSNK1E.

Take `CNc1nccc(-c2ccc3c(N)n[nH]c3c2)n1` [GSK2206003]: the “%Inh” value with CDK8 is recorded as 32%; in the test on CDK9, 11%; in the test on CDKL1, 18%; with CDKL2, 17%; in the test with CDKL3, 0%; in the test on CDKL5, 0%. The “%Inh” value in the test on CHEK1 was determined as 0%; in the test on CHEK2, 51%; in the test with CIT, 86%; in the test on CLK1 it was 97.1%; in the test on CLK2, 84%; in the test with CLK3, 48%. In addition, the “%Inh” value in the test on CLK4 came to 95.5%; in the test on CSF1R-autoinhibited, 11%; with CSF1R, 6%; in the test on CSK, 0%; in the test with CSNK1A1L, 6%; in the test with CSNK1A1 it was 0%. Besides, the results for the “%Inh” value in the test on CSNK1D and in the test on CSNK1E were 20% and 28%, respectively.

Consider `Cc1ccc(O)cc1Nc1ccnc2ccc(C(C)(C)C)cc12` [GW856805], for which the “%Inh” value in the test with CDK8 is recorded as 0%; in the test with CDK9 it was 12%; in the test on CDKL1, 24%; in the test on CDKL2, 0%; in the test with CDKL3, 17%; with CDKL5 it was 10%. The “%Inh” value with CHEK1 turned out to be 9%; in the test with CHEK2 it was 3%; in the test with CIT it was 25%; with CLK1, 0%; in the test with CLK2, 26%; with CLK3, 0%. The “%Inh” value in the test with CLK4 is 3%; in the test with CSF1R-autoinhibited it was 0%; with CSF1R, 32%; in the test on CSK, 53%; with CSNK1A1L, 20%; in the test with CSNK1A1, 40%. The entries for the “%Inh” value with CSNK1D and in the test with CSNK1E were 13% and 1%, respectively.

With `Cc1ccc(NC(=O)c2cccc(N3CCCCC3)c2)cc1-c1ccc(C(=O)NCC2CC2)cc1` [GSK1917008], the “%Inh” value with CDK8 is on record as 10%; in the test on CDK9, 0%; in the test on CDKL1, 7%; in the test on CDKL2, 16%; with CDKL3, 0%; in the test on CDKL5 it was 7%. Moreover, the “%Inh” value in the test on CHEK1 turned out to be 100%; in the test with CHEK2, 0%; in the test with CIT it was 86%; with CLK1 it was 22%; in the test on CLK2, 1%; in the test on CLK3, 0%. Besides, the “%Inh” value in the test with CLK4 came out at 32%; in the test on CSF1R-autoinhibited it was 0%; in the test on CSF1R, 45%; in the test with CSK it was 0%; with CSNK1A1L, 18%; in the test with CSNK1A1, 20%. The “%Inh” value in the test on CSNK1D came out at 27%; in the test on CSNK1E, 21%.

`CN1CCN(Cc2ccc(NC(=O)Nc3ccc(N(C)c4ccnc(Nc5ccc(CS(C)(=O)=O)cc5)n4)cc3)cc2)CC1.Cl` [GW827654]: the “%Inh” value in the test on CDK8 came out at 60%; in the test with CDK9 it was 50%; with CDKL1, 71%; in the test on CDKL2, 99.8%; in the test with CDKL3, 99.6%; in the test with CDKL5, 0%. The “%Inh” value in the test on CHEK1 amounted to 0%; in the test on CHEK2 it was 78%; in the test on CIT, 23%; in the test on CLK1, 42%; with CLK2, 0%; in the test on CLK3, 31%. For the same compound, the “%Inh” value in the test with CLK4 was found to be 0%; in the test with CSF1R-autoinhibited, 94.7%; in the test on CSF1R, 100%; in the test with CSK, 47%; in the test on CSNK1A1L, 0%; in the test with CSNK1A1, 30%. Moreover, the entries for the “%Inh” value in the test with CSNK1D and in the test on CSNK1E were 15% and 30%, respectively.

As for `CS(=O)(=O)c1cccc(CNc2nc(Nc3ccc4c(c3)CCC(=O)N4)ncc2C(F)(F)F)c1`, the “%Inh” value in the test with CDK8 is on record as 0%; in the test with CDK9, 8%; with CDKL1, 23%; in the test on CDKL2, 37%; with CDKL3, 10%; in the test with CDKL5, 0%. In addition, the “%Inh” value is reported as 0% in the test with CHEK1; 0% in the test on CHEK2; 37% in the test with CIT; 46% with CLK1; 22% with CLK2; 0% in the test with CLK3. For the same compound, the “%Inh” value in the test on CLK4 was 24%; in the test with CSF1R-autoinhibited it was 0%; in the test with CSF1R, 20%; with CSK, 1%; in the test with CSNK1A1L, 0%; with CSNK1A1, 0%. In addition, the “%Inh” value with CSNK1D and in the test with CSNK1E was 0% in each case.

Regarding `COc1cc(Nc2nccc(N3CCC(NC(=O)Nc4ccc5c(c4)OCO5)C3)n2)cc(OC)c1OC` (centres unmarked) [GSK1379766], the “%Inh” value worked out at 46% with CDK8; 0% in the test on CDK9; 0% with CDKL1; 41% in the test with CDKL2; 0% with CDKL3; 0% in the test with CDKL5. Also, the “%Inh” value with CHEK1 stood at 0%; with CHEK2 it was 4%; in the test with CIT, 0%; with CLK1, 25%; with CLK2, 0%; in the test with CLK3, 2%. Besides, the “%Inh” value was found to be 0% with CLK4; 0% in the test with CSF1R-autoinhibited; 41% in the test with CSF1R; 0% with CSK; 0% with CSNK1A1L; 0% in the test with CSNK1A1. Further, the entries for the “%Inh” value in the test on CSNK1D and in the test with CSNK1E were 0% and 20%, respectively.

`Cc1cc(-c2c(-c3ccc(F)cc3)ncn2CCCN2CCOCC2)nc(N)n1` [SB-222517]: the “%Inh” value with CDK8 is given as 0%; with CDK9 it was 0%; in the test with CDKL1 it was 30%; in the test on CDKL2 it was 0%; with CDKL3 it was 35%; in the test with CDKL5, 7%. Moreover, the “%Inh” value is 0% in the test with CHEK1; 0% in the test with CHEK2; 2% in the test on CIT; 0% in the test on CLK1; 30% in the test on CLK2; 0% with CLK3. Further, the “%Inh” value in the test on CLK4 turned out to be 16%; with CSF1R-autoinhibited, 17%; in the test with CSF1R, 14%; in the test on CSK, 7%; in the test with CSNK1A1L, 0%; with CSNK1A1 it was 17%. Besides, the entries for the “%Inh” value in the test with CSNK1D and in the test with CSNK1E were 7% and 1%, respectively.
